FBPA Giardia inh – inhibitors of Giardia lamblia fructose-1,6-bisphosphate aldolase | Potency, µM (top dose mostly 59.6 µM), inactives show top-dose activity, negative = inhibition, most hits filed as inhibitors | AID 2451 | 290,000 tested, 0.71% active | purified Giardia FBPA | A8B2U2; also: potency is read from the fitted curve at half-maximal effect; % is scaled to controls: 0 for no effect and ±100 for the full control effect; nearly all actives have a fitted effect of over 55% in size
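Giardia FBPA (40 nM reagent) was preincubated 10 min at RT with compound (up to 57.5 uM final), then substrate plus GAPDH/TPI/NAD/arsenate coupling system with diaphorase/resazurin was added; resorufin fluorescence (525/598 nm) was read after 20 min.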
LmPK inh – inhibitors of Leishmania mexicana pyruvate kinase; Q27686; Potency, µM (titrated, usually from 57.5 µM), for the others: at the top dose activity change, negative = inhibition, most hits filed as inhibitors; purified LmPK, Kinase-Glo ATP luminescence, 1 h; 290,000 tested, 0.37% active; also: potency is read from the fitted curve at half-maximal effect; % is scaled to controls: 0 for no effect and ±100 for the full control effect
Target sequence (Q27686 whole entry, looked up): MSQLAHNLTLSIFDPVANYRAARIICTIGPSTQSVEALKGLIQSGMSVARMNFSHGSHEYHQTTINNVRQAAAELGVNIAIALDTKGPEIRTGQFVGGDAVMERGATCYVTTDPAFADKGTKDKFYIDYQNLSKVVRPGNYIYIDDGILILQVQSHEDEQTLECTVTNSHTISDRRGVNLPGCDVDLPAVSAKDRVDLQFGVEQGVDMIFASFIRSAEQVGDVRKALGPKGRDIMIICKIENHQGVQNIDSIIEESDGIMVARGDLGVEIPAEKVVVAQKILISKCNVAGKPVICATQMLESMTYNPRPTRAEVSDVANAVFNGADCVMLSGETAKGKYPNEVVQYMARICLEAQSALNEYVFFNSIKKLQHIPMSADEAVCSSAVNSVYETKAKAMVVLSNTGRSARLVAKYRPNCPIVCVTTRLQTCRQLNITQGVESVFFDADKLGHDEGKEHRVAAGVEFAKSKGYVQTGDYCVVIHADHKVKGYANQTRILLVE
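qHTS format; LmPK 0.1 nM; substrates PEP 0.5 mM and ADP 0.1 mM. One-hour room-temperature incubation, then coupled luciferase luminescence; 0.5 nM enzyme wells mark activation.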
Shiga toxin inh – inhibitors of Shiga toxin in Vero cells. Vero cells, Shiga toxin protein synthesis inhibition reporter. 290,000 tested, 9.2% active. inhibition, % at 38.7 µM; in the data active = inhibition mostly above about 28%, no sharp cut-off; inactive = mostly below about 43%; also: 0% is about no effect
NS1 inh – inhibitors of influenza NS1 protein function; 270,000 tested, 0.4% active; Potency, µM (highest dose often 46.1 µM), for inactives: at the top dose activity, positive = more growth; calls by dose curve; also: potency is read from the fitted curve at half-maximal effect; actives are rising curves; nearly all actives have a fitted effect of over 50% in size
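Read-out: OD600 growth recovery of NS1-expressing budding yeast. Cells grown overnight at 30C in -URA glucose medium, washed, resuspended and diluted 1:100 in 2% galactose assay medium, pH 6.0. Same strain lacking NS1 served as positive control.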
Cycloheximide cs – counter-screen hit for Shiga toxin inhibitors, cycloheximide; cell reporter, cycloheximide protein synthesis inhibition counterscreen; max response, %; 300,000 tested, 12% active; in the data active = max response mostly above about 13%, no sharp cut-off; inactive = mostly below about 14%; also: read at 38.3 µM for the half of the compounds with a filed dose; 0% is about no effect
* hit, by the source's call; [ ] = remark or other dose. Rows were chosen to be rich in hits. Some 14% of all compounds tested hit in one or more screens of this group. Unless noted, calls follow the shape of the dose curve; as a rule, active = well fitted curve in the direction sought with a large enough effect; inconclusive = small, poorly fitted or top-dose-only effect, or another doubt; inactive = no such curve, though single readings can be large; an effect the other way counts as inactive or inconclusive.

Cc1cccn2cc(-c3ccccc3)nc12 was read as FBPA Giardia inh -0.9%, LmPK inh inconclusive, Shiga toxin inh 63.6*, NS1 inh -11.6% and Cycloheximide cs 51.6*.
For CCCCNC(=O)CO/N=C(\C)c1cc2ccccc2o1 the results were FBPA Giardia inh 26.6%, LmPK inh 0.6%, Shiga toxin inh 77.3*, NS1 inh -10.4% and Cycloheximide cs 53.7*.
Screening O=C(c1ccc(Br)o1)N1CCN(Cc2ccccc2Cl)CC1 returned FBPA Giardia inh 2.6%, LmPK inh 4.6%, NS1 inh -39.1% and Cycloheximide cs 5.8.
`COCCn1c(C)cc(C(=O)CSc2nc3nc(C)cc(C)n3n2)c1C` gave FBPA Giardia inh 1.0%, LmPK inh -1.3%, Shiga toxin inh 8.2, NS1 inh 7.7% and Cycloheximide cs -3.4.
`Cc1csc(N/N=C/c2ccc(O)c([N+](=O)[O-])c2)n1` gave FBPA Giardia inh inconclusive, LmPK inh inconclusive, Shiga toxin inh 17.1, NS1 inh -82.3% and Cycloheximide cs 5.3.
For O=C(Cc1ccccc1)c1ccc2c(c1)OCCO2 the results were FBPA Giardia inh 3.8%, LmPK inh inconclusive, Shiga toxin inh 87.4*, NS1 inh -2.9% and Cycloheximide cs 43.4*.
For CCCNC(=S)Nc1ccc(Nc2ccccc2)cc1 the results were FBPA Giardia inh 3.5%, LmPK inh 3.5%, Shiga toxin inh 38.2, NS1 inh -63.7% and Cycloheximide cs 14.6.
For COC(=O)[C@@H](NC(=O)N1CCN(C(=O)C2COc3ccccc3O2)CC1)C(C)C (stereo partly specified) the results were FBPA Giardia inh 3.7%, LmPK inh 2.1%, Shiga toxin inh 10.7, NS1 inh -2.9% and Cycloheximide cs 11.1.
For CC(C)(C)c1ccccc1OCC(=O)Nc1ncn[nH]1 the results were FBPA Giardia inh -17.5%, LmPK inh 7.8%, Shiga toxin inh -8.0, NS1 inh -3.5% and Cycloheximide cs 0.7.
`CC(=O)c1c(C)[nH]c(C2=NNC(=NC(C)(C)C)SC2)c1C` gave FBPA Giardia inh inconclusive, LmPK inh 2.4%, Shiga toxin inh 82.2* and Cycloheximide cs 29.4*.
For FC(F)(F)c1ccc(NC(=S)NC2CCCCC2)cc1 the results were FBPA Giardia inh -4.7%, LmPK inh 7.2%, Shiga toxin inh 81.7* and Cycloheximide cs 43.5*.
`COc1ccc2c(c1)Cc1sc(NC(=O)c3cccs3)nc1-2` gave FBPA Giardia inh inconclusive, LmPK inh -10.6%, Shiga toxin inh 149.1*, NS1 inh -7.6%[9.22 µM] and Cycloheximide cs 74.0*.
For CCc1cccc2c(C(=O)COC(=O)c3c(C)noc3C)c[nH]c12 the results were FBPA Giardia inh -0.8%, LmPK inh -0.9%, Shiga toxin inh 47.5, NS1 inh -7.1% and Cycloheximide cs 16.1.
Clc1ccc(Oc2cnc3ccccc3n2)cc1 was read as FBPA Giardia inh 0.7%, LmPK inh -3.3%, Shiga toxin inh 32.9*, NS1 inh 9.3% and Cycloheximide cs 20.5*.
CCc1ccc(OCC(=O)N/N=C(\C)c2ccc(-n3ccnc3)cc2)cc1 was read as FBPA Giardia inh 9.1%, LmPK inh 0.9%, Shiga toxin inh 51.2*, NS1 inh -11.5% and Cycloheximide cs 16.2*.
Screening CC(C)(C)C1CCc2c(sc(NC(=O)c3cccs3)c2C(N)=O)C1 (stereo unspecified) returned FBPA Giardia inh -0.6%, LmPK inh -2.2%, Shiga toxin inh 62.5*, NS1 inh 0.9% and Cycloheximide cs 31.6*.
Screening Cc1oc(-c2ccccc2)cc1C(=O)NCc1ccncc1 returned FBPA Giardia inh 4.1%, LmPK inh -8.7%, Shiga toxin inh -16.6, NS1 inh -3.3% and Cycloheximide cs 1.1.
For Cc1ccc(C(C)NC(=O)c2ccc3c(c2)OCO3)cc1C (stereo unspecified) the results were LmPK inh 2.8%, Shiga toxin inh -2.6, NS1 inh -24.9% and Cycloheximide cs -1.1.
`O=c1c2sccc2nc(SCc2cc(=O)n3cc(Br)ccc3n2)n1Cc1ccccn1` gave FBPA Giardia inh inconclusive, LmPK inh -0.6%, Shiga toxin inh 93.0* and Cycloheximide cs 26.4*.
For CCN(CC)CCn1c2ccccc2c2nc3ccccc3nc21 the results were FBPA Giardia inh -8.1%, LmPK inh -0.6%, Shiga toxin inh 52.6*, NS1 inh -25.1% and Cycloheximide cs 44.3*.
COC(=O)c1ccc2nc(-c3ccc4c(c3)OCO4)cn2c1 was read as FBPA Giardia inh -0.7%, LmPK inh inconclusive, Shiga toxin inh 68.8*, NS1 inh 0.1% and Cycloheximide cs 39.8*.
Screening O=C(/C=C/c1ccc([N+](=O)[O-])cc1)Nc1ncc([N+](=O)[O-])s1 returned FBPA Giardia inh -16.1%, LmPK inh -14.1%, Shiga toxin inh 95.2* and Cycloheximide cs 33.5*.
COC(=O)[C@@H]1C[C@H]1[C@@H](NC(=O)c1ccc(Br)cc1)c1ccccc1 was read as FBPA Giardia inh 9.0%.
For Cc1cc(NC(=O)CSc2nnnn2-c2ccc(C)c(Cl)c2)no1 the results were FBPA Giardia inh -9.3%, LmPK inh 7.1%, Shiga toxin inh -14.1, NS1 inh -4.8% and Cycloheximide cs 1.1.
For CC(C)C(=O)OCC(=O)Nc1ccc(N=Nc2ccccc2)cc1 the results were FBPA Giardia inh 0.4%, LmPK inh 2.1%, Shiga toxin inh 45.8*, NS1 inh -6.0% and Cycloheximide cs 30.7*.
Screening CCOc1ccc(NC(=O)C2CCCN(S(C)(=O)=O)C2)cc1 (stereo unspecified) returned FBPA Giardia inh 14.0%, LmPK inh -4.0%, Shiga toxin inh -1.5, NS1 inh -0.4% and Cycloheximide cs 0.9.
For CC(C)N(C(=O)Cn1c(-c2ccccc2Cl)nc2ccccc21)c1ccccc1 the results were FBPA Giardia inh -10.0%, LmPK inh 1.2%, Shiga toxin inh -6.2, NS1 inh -16.9% and Cycloheximide cs 8.7.
CC(=O)OCC(=O)Nc1ccc(N=Nc2ccccc2)cc1 was read as FBPA Giardia inh 7.3%, LmPK inh 0.8%, Shiga toxin inh 75.6, NS1 inh -12.9% and Cycloheximide cs 38.1*.
For Cc1nc2cc(Cl)c(Cl)cc2nc1C the results were FBPA Giardia inh -5.0%, LmPK inh -16.7%, Shiga toxin inh active, NS1 inh -15.5% and Cycloheximide cs 48.3*.
O=C(O)COc1ccc(Oc2ccccc2)cc1 was read as FBPA Giardia inh 13.1%, LmPK inh -7.4%, Shiga toxin inh -7.8, NS1 inh 2.8% and Cycloheximide cs -0.7.
`COc1ccc(Cl)cc1C(=O)Nc1ccc2c(c1)OCCO2` gave FBPA Giardia inh -9.4%, LmPK inh -1.9%, Shiga toxin inh 36.4*, NS1 inh -25.9% and Cycloheximide cs 29.9*.
`Cc1ccc(NC(=O)Nc2ccc(Cl)cc2)c(Br)c1` gave FBPA Giardia inh 0.4%, LmPK inh 2.8%, Shiga toxin inh active, NS1 inh 15.6% and Cycloheximide cs 28.2*.

High-throughput results (PubChem BioAssay)
